Bioassay records deposited in PubChem by National Center for Advancing Translational Sciences (NCATS).
This excerpt belongs to a sample that is enriched for hits.
nsP2pro primary = blocks chikungunya virus nsP2 protease peptide cleavage. Q8JUX6. FRET peptide cleavage, nsP2pro, fluorescence 1 h. Potency, µM (highest dose often 24.9 µM), most hits filed as inhibitors. 1.1% of 31,000 active; also: nearly all actives have a fitted effect of over 60% in size
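Recombinant nsP2pro (150 nM) was preincubated with compound 15 min at room temperature in 10 mM Tris-HCl pH 8.0, 0.01% Tween 20. Peptide 2 FRET substrate (2.5 uM) was then added and fluorescence read after 1 h. Seven-point series, up to 25 uM.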
nsP2 cell sec = inhibits CHIKV nsP2 protease in cells | shares compounds with nsP2pro primary | cell-based CHIKV nsP2 protease reporter assay | Potency, µM (doses to about 51.1 µM), most hits filed as inhibitors | 10% of 450 active | AID 1964100; also: nearly all actives have a fitted effect of over 70% in size
Target sequence (Q8JUX6 220-798 limits assumed): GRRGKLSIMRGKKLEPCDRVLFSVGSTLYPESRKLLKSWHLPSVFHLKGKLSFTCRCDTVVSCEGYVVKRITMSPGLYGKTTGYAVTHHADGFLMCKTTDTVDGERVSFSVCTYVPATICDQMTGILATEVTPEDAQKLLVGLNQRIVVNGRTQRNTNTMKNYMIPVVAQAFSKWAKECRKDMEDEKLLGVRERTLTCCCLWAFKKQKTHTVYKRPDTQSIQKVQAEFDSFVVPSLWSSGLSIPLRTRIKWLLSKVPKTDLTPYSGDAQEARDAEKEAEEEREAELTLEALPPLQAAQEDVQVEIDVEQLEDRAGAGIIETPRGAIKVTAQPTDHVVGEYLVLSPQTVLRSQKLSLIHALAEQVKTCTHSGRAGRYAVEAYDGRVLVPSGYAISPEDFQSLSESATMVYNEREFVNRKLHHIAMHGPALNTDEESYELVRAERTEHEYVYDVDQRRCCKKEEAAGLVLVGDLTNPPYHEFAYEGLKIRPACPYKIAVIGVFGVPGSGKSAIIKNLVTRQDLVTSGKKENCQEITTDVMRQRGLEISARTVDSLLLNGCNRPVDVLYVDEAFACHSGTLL
NSP2 full ctr = full-length CHIKV NSP2 protease inhibition, selectivity | AID 1964101 | shares compounds with nsP2pro primary | Potency, µM (titrated, usually from 50.7 µM), hits mostly inhibitors | 39% of 410 active | Full-length CHIKV NSP2 protease enzymatic counterscreen; also: nearly all actives have a fitted effect of over 65% in size
Furin counter = inhibits human furin in a CHIKV nsP2 protease selectivity counterscreen | Recombinant human furin enzymatic counterscreen, fluorogenic substrate | Potency, µM (titrated, usually from 50.6 µM), most hits filed as inhibitors | 6% of 410 active | shares compounds with nsP2pro primary | AID 1964102
NS23 peptide cs = selectivity test for CHIKV nsP2 protease inhibitors: endogenous NS2/3 peptide; shares compounds with nsP2pro primary; Purified CHIKV nsP2 protease, endogenous NS2/3 peptide cleavage; Potency, µM (top dose mostly 51 µM), hits mostly inhibitors; 34% of 410 active; also: nearly all actives have a fitted effect of over 55% in size
Papain counter = selectivity counter-screen for CHIKV nsP2 protease inhibitors: papain; shares compounds with nsP2pro primary; purified papain protease activity, enzymatic inhibition; 5% of 410 active; Potency, µM (doses to about 51 µM), actives largely listed as inhibitors
nsP2pro conf qHTS = confirmation of CHIKV nsP2 protease inhibitors; AID 1964105; CHIKV nsP2 protease enzymatic activity, qHTS; 43% of 410 active; Potency, µM (doses to about 25.5 µM), hits mostly inhibitors; shares compounds with nsP2pro primary; also: nearly all actives have a fitted effect of over 75% in size
HCV NS3 counter = HCV NS3/4A protease inhibition, counterscreen; AID 1964106; Potency, µM (doses to about 50.9 µM), usual class: inhibitors; 20% of 410 active; shares compounds with nsP2pro primary; HCV NS3/4A protease biochemical counterscreen; also: nearly all actives have a fitted effect of over 55% in size
Numbers stand for hits; n = inactive; u = inconclusive. Calls follow the shape of the full dose curve.

SMILES	nsP2pro primary	others
Cc1c(-c2ccccc2F)[nH]c2ccc(CNC(=O)C3C=CCN3)cc12 (stereo not drawn)	n
NCCCC[C@H](N)C(=O)Nc1ccc(Cl)cc1C(=O)c1ccc[nH]1	n
Cc1ccc(S(=O)(=O)Nc2cc(F)ccc2C(=O)Nc2nc(-c3ccccc3)cs2)cc1	n
O=C(Nc1ccccc1)C1CCN(c2nc(-c3ccc(Br)cc3)cs2)CC1	n
Cc1ccccc1C(C(=O)NC1CCCCC1)N(C(=O)Cn1cnc2ccccc21)c1cccc(F)c1 (stereo not drawn)	n
CCOC(=O)c1ccc(NC2CCCCC2)c(N)c1	n
Cc1ccc(CSc2ncc(Cl)c(C(=O)NCc3ccccc3)n2)cc1	n
CCOc1cc(F)c(CCNC(=O)c2cc3sccc3n2Cc2ccccc2)cc1OCC	n
Cn1cc(Cl)c(C2N=C(Nc3nc4ccccc4o3)NC3=C2C(=O)CCC3)n1 (stereo not drawn)	n
Cc1cccc(-c2nc3c4ccccc4n(CC(=O)Nc4cc(F)ccc4F)c(=O)n3n2)c1	n
Cc1cc(C)nc(NC(=S)N2CCN(c3cnc4nccn4c3)CC2)c1	n
OC1(CN2CCCCC2)CCN(Cc2cnn(-c3ccccc3Cl)c2)C1 (stereo not drawn)	n
NCCCCC(=O)Nc1ccc(Cl)cc1C(=O)c1ccc[nH]1	n
COCC(=O)N1CCN(c2nc3ncccc3o2)CC1	n
O=C(O)c1ccc(O)c2ncc(-c3cccc(N4CCOCC4)c3)cc12	n
Cc1cc(NS(=O)(=O)c2cc3c(cc2F)NC(=O)CC3)ccc1Cl	n
CN(C)CC(=O)N1CCC[C@@H](n2nc(-c3ccc(Oc4ccccc4)cc3)c3c(N)ncnc32)C1	n
CCC(C)/C=C(C)/C=C/C1=CC2=CC(=O)C3(C)OC(C)(O)C(C(=O)OC)C3C2=CO1 (stereo not drawn)	u	nsP2 cell sec=n;NSP2 full ctr=n;Furin counter=n;NS23 peptide cs=n;Papain counter=n;nsP2pro conf qHTS=u;HCV NS3 counter=n
COCC1CN(Cc2ccc(OC)cc2)CC12CCNCC2 (stereo not drawn)	n
CCC(=O)OCC(=O)[C@]1(OC(=O)CC)[C@H](C)C[C@H]2[C@H]3[C@H]([C@@H](O)C[C@@]21C)[C@@]1(C)C=CC(=O)C=C1C[C@H]3Cl	n
CC(C)Oc1ccc(-c2c[nH]cc2CN(C)CCN)cc1	n
CCS(=O)(=O)N1CCC(Oc2cccc(C(=O)NCc3ccccn3)c2)CC1	n
O=C(Cc1nnc(-c2cc3ccccc3[nH]2)s1)Nc1cc(C(F)(F)F)ccc1Cl	n
C1Cc2[nH]nc(-c3nn[nH]n3)c2C1	8.8µM	nsP2 cell sec=n;NSP2 full ctr=9.2µM;Furin counter=u;NS23 peptide cs=u;Papain counter=n;nsP2pro conf qHTS=6.3µM;HCV NS3 counter=n
Cc1ccc(-c2ccc(=O)n(CC(=O)N(C)[C@@H](C)c3ccccc3)n2)cc1	n
Cn1nnnc1Sc1ncnc2scc(Br)c12	n
